Data on 20 compounds can be found in PubChem BioAssay (NCATS).

Records with an inconclusive call do not appear. A call without a number means that no potency is given here. Active and inactive are the calls of the source. The call rests on the fitted dose curve; in most records, active means well fitted inhibition curve with a large enough effect; inconclusive means small, poorly fitted or top-dose-only effect; inactive means flat fitted curve, though single readings scatter.
Potency means the concentration at half of the fitted maximal effect.

Test system in one assay: not listed separately
Nature of the assay: qHTS profiling for inhibitors of Plasmodium falciparum proliferation (AID 504749). Further: nearly all actives have a fitted effect of over 60% in size. To be noted: P. falciparum in erythrocytes, SYBR Green DNA, 72 h; parasite line A. A digest of the protocol:
(§1)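 Fluorescence of SYBR Green-bound parasite DNA, read at 485/535 nm, served as the growth measure. Infected erythrocytes were cultured with compound 72 h; artemisinin (0.29 uM) and DMSO wells defined the normalization range.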
(Quantitative high-throughput screening tests each substance at several concentrations.)
With `CCOc1cc(N)c(Cl)cc1C(=O)NCC1CN(Cc2ccc(F)cc2)CCO1` (stereo not given), the Potency was 2.51 µM (active).

For the compound `COc1cc(NCc2ccc3nc(N)nc(N)c3c2C)cc(OC)c1OC`, the Potency was 0.0035 µM (active).

With `COc1cc([C@@H]2c3cc4c(cc3[C@H](O)[C@H]3COC(=O)[C@H]23)OCO4)cc(OC)c1OC`, the Potency is 8.91 µM (active).

The same assay, now with this note: P. falciparum in erythrocytes, SYBR Green DNA, 72 h; parasite line B.
For `Oc1c(Cl)cc(Cl)c2cccnc12`, the Potency was 10 µM (active).

For `C1CCC(C(CC2CCCCN2)C2CCCCC2)CC1` (stereo not given), the Potency is 8.91 µM (active).

In the case of `CCOc1cc(N)c(Cl)cc1C(=O)NCC1CN(Cc2ccc(F)cc2)CCO1` (stereo not given), the Potency is 11.2 µM (active).

On to `COc1cc(NCc2ccc3nc(N)nc(N)c3c2C)cc(OC)c1OC`, for which the Potency is 0.0071 µM (active).

On to `COc1cc([C@@H]2c3cc4c(cc3[C@H](O)[C@H]3COC(=O)[C@H]23)OCO4)cc(OC)c1OC`, for which the Potency is 8.91 µM (active).

A further assay relates to 3D7. Described as above. As to conditions: P. falciparum in erythrocytes, SYBR Green DNA, 72 h; series mostly up to 28.7 µM. A digest of the protocol: as §1
Regarding `CCc1cc(C(N)=S)ccn1`, the Potency entry is “inactive”.

On to `C1CCC(C(CC2CCCCN2)C2CCCCC2)CC1` (stereo not given), for which the Potency was 7.94 µM (active).

With `CCN(C)C(=O)Oc1cccc([C@H](C)N(C)C)c1`, the Potency entry was “inactive”.

For `COc1c(N2CCNC(C)C2)c(F)cc2c(=O)c(C(=O)O)cn(C3CC3)c12` (stereo not given), the Potency result is “inactive”.

With `CCn1cc(C(=O)O)c(=O)c2cc(F)c(N3CCN(C)CC3)cc21`, the Potency entry was “inactive”.

For the compound `CC1=CC(=O)c2ccccc2C1=O`, the Potency was 7.08 µM (active).

In the case of `COc1ccc(-c2ccc3cc(C(=O)O)ccc3c2)cc1C12CC3CC(CC(C3)C1)C2`, the Potency entry was “inactive”.

As to `Nc1[nH]c(=O)ncc1F`, the Potency entry was “inactive”.

For `O=C(O)c1cc(=O)[nH]c(=O)[nH]1`, the Potency entry was “inactive”.

For the compound `CC1=NN(c2ccccc2)C(=O)C1`, the Potency result was “inactive”.

For the compound `COc1cc(NCc2ccc3nc(N)nc(N)c3c2C)cc(OC)c1OC`, the Potency was 0.0063 µM (active).

For the compound `COc1cc([C@@H]2c3cc4c(cc3[C@H](O)[C@H]3COC(=O)[C@H]23)OCO4)cc(OC)c1OC`, the Potency is 2.24 µM (active).

On to `C#CCN[C@@H]1CCc2ccccc21`, for which the Potency result is “inactive”.

Take `Cn1nnc2c(C(N)=O)ncn2c1=O`: the Potency result was “inactive”.

Consider `O=C(O)c1cn(C2CC2)c2cc(N3CCNCC3)c(F)cc2c1=O`, for which the Potency result is “inactive”.

For the compound `COC(=O)Nc1nc2ccc(C(=O)c3ccccc3)cc2[nH]1`, the Potency entry was “inactive”.

In the next assay the test system is 7G8. Described as above. As to conditions: P. falciparum in erythrocytes, SYBR Green DNA, 72 h; series mostly up to 28.7 µM. A digest of the protocol:
as §1
For the compound `Oc1c(Cl)cc(Cl)c2cccnc12`, the Potency is 6.31 µM (active).

Regarding `CCc1cc(C(N)=S)ccn1`, the Potency entry is “inactive”.

On to `C1CCC(C(CC2CCCCN2)C2CCCCC2)CC1` (stereo not given), for which the Potency is 1.26 µM (active).

In the case of `CCN(C)C(=O)Oc1cccc([C@H](C)N(C)C)c1`, the Potency entry is “inactive”.

Turning to `CC1=CC(=O)c2ccccc2C1=O`, the Potency is 10 µM (active).

As to `CCOc1cc(N)c(Cl)cc1C(=O)NCC1CN(Cc2ccc(F)cc2)CCO1` (stereo not given), the Potency is 11.2 µM (active).

Consider `Nc1[nH]c(=O)ncc1F`, for which the Potency result is “inactive”.

In the case of `CC1=NN(c2ccccc2)C(=O)C1`, the Potency result is “inactive”.

Turning to `COc1cc(NCc2ccc3nc(N)nc(N)c3c2C)cc(OC)c1OC`, the Potency was 0.0794 µM (active).

With `COc1cc([C@@H]2c3cc4c(cc3[C@H](O)[C@H]3COC(=O)[C@H]23)OCO4)cc(OC)c1OC`, the Potency was 0.316 µM (active).

On to `C#CCN[C@@H]1CCc2ccccc21`, for which the Potency entry is “inactive”.

Regarding `CCOC(=O)c1ccc(OC(=O)CCCCCN=C(N)N)cc1`, the Potency was 3.55 µM (active).

In the case of `Cn1nnc2c(C(N)=O)ncn2c1=O`, the Potency result was “inactive”.

On to `O=C(O)c1cn(C2CC2)c2cc(N3CCNCC3)c(F)cc2c1=O`, for which the Potency is 3.16 µM (active).

For the compound `COC(=O)Nc1nc2ccc(C(=O)c3ccccc3)cc2[nH]1`, the Potency entry was “inactive”.

The next assay deals with AA1029. The assay is described as above. To be noted: P. falciparum in erythrocytes, SYBR Green DNA, 72 h; series mostly up to 28.7 µM. An outline of the steps:
as §1
For the compound `CCc1cc(C(N)=S)ccn1`, the Potency result was “inactive”.

Take `C1CCC(C(CC2CCCCN2)C2CCCCC2)CC1` (stereo not given): the Potency is 11.2 µM (active).

Consider `CCN(C)C(=O)Oc1cccc([C@H](C)N(C)C)c1`, for which the Potency entry is “inactive”.

Regarding `CC1=CC(=O)c2ccccc2C1=O`, the Potency entry is “inactive”.

As to `CN(Cc1cc(Br)cc(Br)c1N)C1CCCCC1`, the Potency result is “inactive”.

On to `CCOc1cc(N)c(Cl)cc1C(=O)NCC1CN(Cc2ccc(F)cc2)CCO1` (stereo not given), for which the Potency is 12.6 µM (active).

On to `COc1ccc(-c2ccc3cc(C(=O)O)ccc3c2)cc1C12CC3CC(CC(C3)C1)C2`, for which the Potency entry is “inactive”.

As for `Nc1[nH]c(=O)ncc1F`, the Potency result is “inactive”.

As for `O=C(O)c1cc(=O)[nH]c(=O)[nH]1`, the Potency entry is “inactive”.

On to `CC1=NN(c2ccccc2)C(=O)C1`, for which the Potency result was “inactive”.

For the compound `COc1cc(NCc2ccc3nc(N)nc(N)c3c2C)cc(OC)c1OC`, the Potency is 1 µM (active).

Turning to `COc1cc([C@@H]2c3cc4c(cc3[C@H](O)[C@H]3COC(=O)[C@H]23)OCO4)cc(OC)c1OC`, the Potency was 11.2 µM (active).

Take `C#CCN[C@@H]1CCc2ccccc21`: the Potency result was “inactive”.

Regarding `CCOC(=O)c1ccc(OC(=O)CCCCCN=C(N)N)cc1`, the Potency entry was “inactive”.

On to `Cn1nnc2c(C(N)=O)ncn2c1=O`, for which the Potency entry is “inactive”.

On to `COC(=O)Nc1nc2ccc(C(=O)c3ccccc3)cc2[nH]1`, for which the Potency result was “inactive”.
